From PubChem BioAssay
Many of the other results were omitted from the sample, so hits are more common in it than they were.
Pf Dd2 inh: blocks in vitro growth of P. falciparum Dd2. P. falciparum Dd2 growth, SYBR Green, 72 h. Potency, µM (titrated, usually from 28.9 µM), without a hit: at the top dose activity, negative = inhibition, most hits filed as inhibitors. 4.3% of 120,000 active. AID 1347417; active means well fitted inhibition curve with a large enough effect;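 further: plate controls were DMSO vehicle for no effect and reference drug for full effect; nearly all actives have a fitted effect of over 65% in size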
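Infected erythrocytes (Dd2, 0.3% parasitemia, 2.5% hematocrit final) are added to compound in RPMI-1640/Albumax II medium, grown 72 h at 37C in low oxygen, then lysed with saponin/Triton-X containing SYBR Green and read by fluorescence.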
Active calls of the source: *; i = inactive; [ ] = dose if it differs, or a comment. Potency means the concentration at half of the fitted maximal effect.

SMILES | Pf Dd2 inh
Cc1ccc(-c2nnc(C3CN(C(=O)c4cccs4)CC34CCOCC4)o2)cc1 (stereo unspecified) | -4%
Cc1cccc(C(=O)N2CCC(c3noc(CO)n3)C2)c1 (stereo unspecified) | 1%
COCc1ccc2c(c1)c(OC(C)(C)C(=O)NCCN1CCOCC1)nn2Cc1ccccc1 | i
CC(=O)NC1(C)CCCN(Cc2ccc(Oc3ccccc3)cc2)C1 (stereo unspecified) | i
CCc1noc(-c2cccn3c(CNC(=O)c4ccc(F)cc4)nnc23)n1 | -20%
CSc1ccc(CNC(=O)c2nnn3c2COC(c2ccc(F)cc2)C3)cc1 (stereo unspecified) | i
COc1ccccc1Nc1c2c(nc3ccc(NC(=O)c4ccc(N(C)C)cc4)cc13)CCCC2 | 5.6µM*
CS(=O)(=O)N1CCNC[C@@H]1C(=O)N[C@@H](CC1CCCCC1)C(N)=O | -22%[44.1 µM]
COC1CCC12CCN(Cc1cccnc1)CC2 (stereo unspecified) | i
Cc1ccc(CCNC(=O)c2ccc3c(c2)N(Cc2ccccc2)C(=O)c2ccccc2S3=O)cc1 (stereo unspecified) | i
Cc1c(Cl)cccc1NC(=O)N1CCC(Oc2ncccc2C(=O)N2CCOCC2)C1 (stereo unspecified) | 21%
COCCc1noc(-c2nnn3c2COC(c2ccc(OC)cc2)C3)n1 (stereo unspecified) | i
O=C(CC(c1ccccc1)c1ccccc1Cl)N(Cc1cccnc1)C1CC1 (stereo unspecified) | 13µM*
CC(=O)Nc1cccc(-c2nc(-c3c(C)noc3C)cc3cc(C)oc23)c1 | -6%[44.1 µM]
O=C(c1ccncc1)N1CCC(Oc2nccnc2N2CCOCC2)C1 (stereo unspecified) | 37%
CCc1ccccc1S(=O)(=O)N1CCN(C2CCN(CCC(C)C)C2=O)CC1 (stereo unspecified) | 10µM*
Cc1ccc2nc3n(c2c1)[C@@H](CNCc1cccnc1)COC3 | 37%[44.1 µM]
CCN1CCC(N2CC(Oc3cccc(C(=O)NCC4CC4)c3)C2)CC1 | 5%
COCCNC(=O)Cc1ccc(N(Cc2cccc(F)c2)C(=O)c2ccco2)cc1 | i
O=C1NCCCN1C1CCN(Cc2cccnc2)CC1 | 13%[44.1 µM]
CC1CCN(S(=O)(=O)c2ccc3nc(N4CCN(c5ccc(F)cc5)CC4)ccc3c2)CC1 | 50%
CCn1c2c(c(=O)n3ncc(C(=O)Nc4ccc(C(=O)OC)cc4)c13)CN(Cc1ccc(OC)cc1)CC2 | 10µM*
Cc1nn2c(c1-c1ccccc1Oc1ccccc1)N(C(=O)c1ccc(F)cc1)CCC2 | i
Cc1noc(-c2ccn3c(CNC(=O)Cc4ccccc4Cl)nnc3c2)n1 | -8%
Cc1ccc(Cl)cc1N1CCN(c2ncnc3onc(-c4ccc(F)cc4)c23)CC1 | -12%
SMILES | Pf Dd2 inh
CCOc1cccc(CN(C)C(=O)CN2CC3(CCN(C)CC3)CC2=O)c1 | -20%
CCOCc1nc(C2CCCN(C(=O)c3cccnc3)C2)no1 (stereo unspecified) | 23%
OC1(CN2CCCCC2)CCN(Cc2ccc(F)c(Cl)c2)C1 (stereo unspecified) | 8.9µM*
CCCNC(=O)N[C@@H]1CCC[C@@H](C(=O)NCc2cc(C)on2)CC(=O)N(C)C1 | 19%[44.1 µM]
COc1ccc(C(=O)N[C@H]2CC[C@]3(C)CCC([C@H](C)C(=O)N(C)Cc4cccnc4)[C@H](O)[C@H]3[C@@H]2C)cc1 (stereo partly specified) | i
COc1ccc(-c2cc(OC(=O)c3ccc(F)cc3)c3c(C)oc(C)c3c(=O)c2)cc1OC | 10µM*
O=C(Nc1nccs1)c1ccc2c(c1)OCCN(c1ccccc1)C2 | 10µM*
Cn1nc(C(=O)N2CCCC(CNC(=O)c3ccc(-c4ccccc4)cc3)C2)ccc1=O (stereo unspecified) | -14%
CN(C)CCCC(=O)N1CCC2(CC1)CN(C(=O)Cc1ccc(O)cc1)CCO2 | 9%
O=C1OCC2(CCN(Cc3ccc(Cl)cc3)C2)N1Cc1ccccn1 (stereo unspecified) | i
CCCCCC(=O)Nc1nc2c(s1)C[C@@H]1[C@](C)(CO)[C@H](O)CC[C@@]1(C)[C@@H]2CC(=O)NCc1ccccc1 | -6%
CC1(CCCCc2ccccc2)COc2ccc(C(=O)NCc3ccncc3)cc2N1 (stereo unspecified) | i
COC1C(=O)N(c2cccc(F)c2)C12CCN(C(=O)CCc1c[nH]c3ccccc13)CC2 (stereo unspecified) | 7.9µM*
O=C1[C@@H]2CSC(c3ccc(C(F)(F)F)cc3)N2C(=O)N1c1ccccc1 (stereo partly specified) | 12%
COc1ccc(C(=O)N2CCC3(CC2)CC(O)CCO3)c(C)c1 (stereo unspecified) | 7%
CN1CCN(CCNC(=O)CCc2ccc3c(c2)CN(S(C)(=O)=O)CCO3)CC1 | -14%
CC1CCN(Cc2ccccc2OCC(O)CN2CCSCC2)CC1 (stereo unspecified) | 4.5µM*
Cc1cc(N2CCN(Cc3nc(-c4cccc(Cl)c4)no3)CC2)cc(C)n1 | 10µM*
COc1cccc(-c2cnc3[nH]cc(CC(=O)N4CCN(C)CC4)c3c2)c1 | i
CC(C)N1CCN(C(=O)c2ccc(N3CC4CC(C3)[C@H]3CCCC(=O)N3C4)nc2)CC1 (stereo partly specified) | -24%
CC(=O)NC1CCCN(Cc2cccc(OCCN3CCOCC3)c2)C1 (stereo unspecified) | 1%
